Test results from PubChem BioAssay (EPA / NIEHS).
Inconclusive results are not listed. Active and inactive are the calls of the source. Rule for the calls: active = hit-call score of the fitted dose curve at least 0.9, where 1 is the maximum; inconclusive = response in the unintended direction; inactive = score below 0.9.

Tests used:
[1] = biological target: human Peroxisome Proliferator-activated Receptor alpha (PPARa), PPARA (gene 5465) (UniProt Q07869); assay: ATG_PPARa_TRANS: Attagene TRANS-FACTORIAL HepG2 Assay for human Peroxisome Proliferator-activated Receptor alpha (PPARa) (AID 2283001)
How it was run: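 Gain-of-signal endpoint: reporter mRNA induction relative to DMSO, detected by fluorescent RT-PCR and capillary electrophoresis. HepG2 cells transiently carried GAL4-UAS-driven reporter units plus NR-Gal4 fusion; exposure lasted 24 h.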

[2] = biological target: Peroxisome proliferator-activated receptor gamma (Homo sapiens) (UniProt P37231); assay: ATG_PPARg_TRANS: Attagene TRANS-FACTORIAL HepG2 Assay for human Peroxisome Proliferator-activated Receptor-gamma (PPARg) (AID 2283007)
How it was run: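 After 24 h of chemical exposure, transfected HepG2 cells carrying PPARγ-Gal4 chimera reporter constructs are lysed for RNA. Reporter transcripts are measured by RT-PCR and capillary electrophoresis with fluorescent labelling, and gain of signal is fitted versus DMSO.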

[3] = biological target: Nuclear receptor subfamily 1 group I member 2 (Homo sapiens) (UniProt O75469); assay: ATG_PXR_TRANS: Attagene TRANS-FACTORIAL HepG2 Assay for human Pregnane X Receptor (PXR) (AID 2283008)
How it was run: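 Read-out is fluorescence of labelled reporter cDNA fragments separated by capillary electrophoresis after RT-PCR and HpaI digestion. Source: HepG2 cells carrying PXR-GAL4/UAS reporter constructs, treated 24 h; activity fitted upward relative to DMSO.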

[4] = biological target: human RAR-related Orphan Receptor gamma (RORg), RORC (gene 6097) (UniProt P51449); assay: ATG_RORg_TRANS: Attagene TRANS-FACTORIAL HepG2 Assay for human RAR-related Orphan Receptor gamma (RORg) (AID 2283011)
How it was run: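 Transient MRTU transfection of HepG2 (TRANS format, exogenous NR-Gal4 chimera). 24 h dosing. Total RNA → oligo(dT) RT → PCR → 6-FAM labelling → HpaI cut → CE. Gain vs DMSO.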

[5] = biological target: human Thyroid Receptor alpha (THRa1), THRA (gene 7067) (UniProt P10827); assay: ATG_THRa1_TRANS: Attagene TRANS-FACTORIAL HepG2 Assay for human Thyroid Receptor alpha (THRa1) (AID 2283014)
How it was run: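 Transient HepG2 transfection, NR-Gal4 chimera driving GAL4-UAS reporters; 24 h compound exposure; total RNA, oligo(dT) RT, PCR, fluorescent primer extension, capillary electrophoresis. Upward direction vs DMSO control.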

[6] = biological target: human Retinoic Acid Receptor beta (RARb), RARB (gene 5915) (UniProt P10826); assay: ATG_RARb_TRANS: Attagene TRANS-FACTORIAL HepG2 Assay for human Retinoic Acid Receptor beta (AID 2283004)
How it was run: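 Readout is reporter mRNA induction: RNA reverse-transcribed, PCR-amplified, FAM-labelled, HpaI-cut and resolved by capillary electrophoresis. Transiently transfected HepG2 cells carrying exogenous NR–Gal4 chimeras were dosed for 24 h; activity fitted upward relative to DMSO.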

[7] = biological target: human Retinoic Acid Receptor gamma (RARg), RARG (gene 5916) (UniProt P13631); assay: ATG_RARg_TRANS: Attagene TRANS-FACTORIAL HepG2 Assay for human Retinoic Acid Receptor gamma (RARg) (AID 2283009)
How it was run: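 HepG2 transiently transfected with GAL4-UAS reporter units and chimeric NR-Gal4 constructs; 24 h compound exposure. Reporter mRNA quantified by RT-PCR, FAM labeling, HpaI digestion and capillary electrophoresis; gain-of-signal versus DMSO.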

[8] = biological target: Retinoic acid receptor RXR-alpha (Homo sapiens) (UniProt P19793); assay: ATG_RXRa_TRANS: Attagene TRANS-FACTORIAL HepG2 Assay for human Retinoid X Receptor alpha (RXRa) (AID 2283012)
How it was run: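 HepG2 cells transiently transfected with GAL4-UAS reporter units and chimeric RXRa-Gal4 protein, treated 24 h. Reporter mRNA measured by RT-PCR, fluorescent labelling, HpaI digestion and capillary electrophoresis. Induction fitted against DMSO.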

[9] = biological target: human Retinoid X Receptor beta (RXRb), RXRB (gene 6257) (UniProt P28702); assay: ATG_RXRb_TRANS: Attagene TRANS-FACTORIAL HepG2 Assay for human Retinoid X Receptor beta (RXRb) (AID 2283013)
How it was run: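 HepG2 cells were transiently transfected with multiplexed GAL4-UAS reporters and a chimeric RXRb-Gal4 construct, then exposed for 24 h. Reporter mRNA was quantified by RT-PCR, FAM labeling, HpaI digestion and capillary electrophoresis; gain of signal was scored against DMSO.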

[10] = biological target: human RAR-related Orphan Receptor beta (RORb), RORB (gene 6096) (UniProt Q92753); assay: ATG_RORb_TRANS: Attagene TRANS-FACTORIAL HepG2 Assay for human RAR-related Orphan Receptor beta (RORb) (AID 2283010)
How it was run: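 HepG2 cells transiently transfected with GAL4-UAS reporter units expressing chimeric NR-Gal4 protein; reporter mRNA measured 24 h after dosing by RT-PCR, 6-FAM labelling and capillary electrophoresis. Gain-of-signal fitted relative to DMSO baseline.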

Sequence of Retinoic acid receptor RXR-alpha (Homo sapiens) (P19793 whole entry, looked up, the tested form may be a part): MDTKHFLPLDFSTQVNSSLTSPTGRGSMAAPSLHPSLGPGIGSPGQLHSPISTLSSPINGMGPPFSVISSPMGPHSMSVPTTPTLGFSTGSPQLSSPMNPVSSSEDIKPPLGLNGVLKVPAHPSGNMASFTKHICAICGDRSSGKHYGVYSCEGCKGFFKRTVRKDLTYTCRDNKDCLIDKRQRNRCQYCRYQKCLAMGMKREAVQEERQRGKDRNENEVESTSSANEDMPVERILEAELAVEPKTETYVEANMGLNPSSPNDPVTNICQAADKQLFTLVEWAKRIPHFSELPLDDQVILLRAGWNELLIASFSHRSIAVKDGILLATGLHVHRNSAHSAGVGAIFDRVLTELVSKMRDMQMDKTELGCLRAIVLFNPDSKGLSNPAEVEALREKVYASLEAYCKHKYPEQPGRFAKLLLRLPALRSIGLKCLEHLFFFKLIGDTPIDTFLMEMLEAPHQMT
Sequence of human Peroxisome Proliferator-activated Receptor alpha (PPARa), PPARA (gene 5465) (Q07869 whole entry, looked up, the tested form may be a part): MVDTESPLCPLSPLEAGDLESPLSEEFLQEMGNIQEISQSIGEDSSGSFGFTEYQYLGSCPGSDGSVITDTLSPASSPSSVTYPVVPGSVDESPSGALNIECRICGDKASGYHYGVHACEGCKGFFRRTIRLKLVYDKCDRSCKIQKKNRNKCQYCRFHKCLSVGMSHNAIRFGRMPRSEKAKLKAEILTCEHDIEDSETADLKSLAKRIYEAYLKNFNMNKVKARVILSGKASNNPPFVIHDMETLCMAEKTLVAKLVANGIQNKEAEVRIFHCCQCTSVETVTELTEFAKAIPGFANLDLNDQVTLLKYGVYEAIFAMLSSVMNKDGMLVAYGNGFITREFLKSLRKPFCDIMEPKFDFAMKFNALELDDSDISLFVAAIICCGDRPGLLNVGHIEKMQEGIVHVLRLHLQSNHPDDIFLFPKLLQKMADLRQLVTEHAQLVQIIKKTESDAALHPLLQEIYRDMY
Sequence of human Retinoid X Receptor beta (RXRb), RXRB (gene 6257) (P28702 whole entry, looked up, the tested form may be a part): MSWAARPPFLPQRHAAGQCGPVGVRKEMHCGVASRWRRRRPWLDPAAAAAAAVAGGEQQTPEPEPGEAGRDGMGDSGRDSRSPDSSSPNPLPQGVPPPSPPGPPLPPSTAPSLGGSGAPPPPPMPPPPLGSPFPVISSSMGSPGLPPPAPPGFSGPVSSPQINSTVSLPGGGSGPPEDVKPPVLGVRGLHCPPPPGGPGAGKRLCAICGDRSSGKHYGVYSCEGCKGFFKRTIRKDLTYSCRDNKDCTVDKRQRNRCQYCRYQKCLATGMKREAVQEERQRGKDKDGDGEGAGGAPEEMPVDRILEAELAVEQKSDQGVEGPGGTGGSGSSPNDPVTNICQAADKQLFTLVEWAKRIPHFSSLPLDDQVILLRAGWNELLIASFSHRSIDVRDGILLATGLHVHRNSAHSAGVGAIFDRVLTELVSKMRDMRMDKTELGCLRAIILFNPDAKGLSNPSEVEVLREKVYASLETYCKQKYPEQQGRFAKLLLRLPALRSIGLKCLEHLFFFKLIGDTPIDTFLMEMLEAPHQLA
Sequence of human Thyroid Receptor alpha (THRa1), THRA (gene 7067) (P10827 whole entry, looked up, the tested form may be a part): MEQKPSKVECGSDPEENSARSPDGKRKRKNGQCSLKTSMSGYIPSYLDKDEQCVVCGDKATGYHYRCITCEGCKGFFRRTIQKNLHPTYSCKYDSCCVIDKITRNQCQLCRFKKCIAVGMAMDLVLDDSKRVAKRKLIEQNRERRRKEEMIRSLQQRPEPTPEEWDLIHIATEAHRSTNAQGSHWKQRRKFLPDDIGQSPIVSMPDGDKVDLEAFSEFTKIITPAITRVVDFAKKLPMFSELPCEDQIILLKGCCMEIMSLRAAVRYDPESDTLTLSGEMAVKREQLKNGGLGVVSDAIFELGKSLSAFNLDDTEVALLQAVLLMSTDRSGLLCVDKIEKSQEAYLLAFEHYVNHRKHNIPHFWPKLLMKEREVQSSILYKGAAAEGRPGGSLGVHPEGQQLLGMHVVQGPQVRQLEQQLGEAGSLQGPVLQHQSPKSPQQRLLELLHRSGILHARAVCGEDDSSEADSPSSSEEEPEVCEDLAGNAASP
Sequence of Nuclear receptor subfamily 1 group I member 2 (Homo sapiens) (O75469 whole entry, looked up, the tested form may be a part): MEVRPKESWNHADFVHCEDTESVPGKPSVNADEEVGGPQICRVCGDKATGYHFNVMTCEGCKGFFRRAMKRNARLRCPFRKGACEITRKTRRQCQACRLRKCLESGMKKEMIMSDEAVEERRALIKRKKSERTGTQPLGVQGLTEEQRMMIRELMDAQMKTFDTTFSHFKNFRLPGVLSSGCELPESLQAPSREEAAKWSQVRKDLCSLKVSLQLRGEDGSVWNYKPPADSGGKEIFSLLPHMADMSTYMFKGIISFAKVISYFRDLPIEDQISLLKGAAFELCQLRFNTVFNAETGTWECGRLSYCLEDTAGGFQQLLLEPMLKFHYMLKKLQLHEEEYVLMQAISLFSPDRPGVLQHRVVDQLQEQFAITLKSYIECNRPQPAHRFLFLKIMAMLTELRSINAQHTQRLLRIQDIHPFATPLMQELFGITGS
Sequence of human RAR-related Orphan Receptor beta (RORb), RORB (gene 6096) (Q92753 whole entry, looked up, the tested form may be a part): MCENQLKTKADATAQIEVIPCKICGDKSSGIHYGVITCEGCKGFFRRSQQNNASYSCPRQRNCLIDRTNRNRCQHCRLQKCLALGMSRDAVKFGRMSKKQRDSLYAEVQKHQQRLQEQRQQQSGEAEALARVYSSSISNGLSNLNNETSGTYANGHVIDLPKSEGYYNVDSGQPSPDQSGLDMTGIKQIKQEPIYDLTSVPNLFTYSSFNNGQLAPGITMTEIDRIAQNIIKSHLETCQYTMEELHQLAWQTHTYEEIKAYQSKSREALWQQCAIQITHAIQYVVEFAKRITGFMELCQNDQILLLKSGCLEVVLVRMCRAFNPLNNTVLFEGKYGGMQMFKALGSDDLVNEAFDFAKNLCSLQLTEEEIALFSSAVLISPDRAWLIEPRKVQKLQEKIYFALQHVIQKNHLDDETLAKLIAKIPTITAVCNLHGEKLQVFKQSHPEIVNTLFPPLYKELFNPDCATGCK
Sequence of Peroxisome proliferator-activated receptor gamma (Homo sapiens) (P37231 whole entry, looked up, the tested form may be a part): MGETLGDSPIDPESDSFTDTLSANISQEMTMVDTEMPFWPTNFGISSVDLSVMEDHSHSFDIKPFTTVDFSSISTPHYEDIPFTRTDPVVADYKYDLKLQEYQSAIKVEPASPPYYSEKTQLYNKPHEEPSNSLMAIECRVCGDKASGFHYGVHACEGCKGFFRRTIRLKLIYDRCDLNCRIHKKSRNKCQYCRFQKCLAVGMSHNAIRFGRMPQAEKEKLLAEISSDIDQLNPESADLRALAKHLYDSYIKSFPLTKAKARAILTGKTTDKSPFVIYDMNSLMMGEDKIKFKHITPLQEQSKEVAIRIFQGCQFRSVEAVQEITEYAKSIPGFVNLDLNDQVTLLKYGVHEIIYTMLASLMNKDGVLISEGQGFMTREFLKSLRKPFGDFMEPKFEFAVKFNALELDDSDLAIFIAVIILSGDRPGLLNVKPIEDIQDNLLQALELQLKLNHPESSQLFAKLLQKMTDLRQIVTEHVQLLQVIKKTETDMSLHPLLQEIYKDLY
Sequence of human RAR-related Orphan Receptor gamma (RORg), RORC (gene 6097) (P51449 whole entry, looked up, the tested form may be a part): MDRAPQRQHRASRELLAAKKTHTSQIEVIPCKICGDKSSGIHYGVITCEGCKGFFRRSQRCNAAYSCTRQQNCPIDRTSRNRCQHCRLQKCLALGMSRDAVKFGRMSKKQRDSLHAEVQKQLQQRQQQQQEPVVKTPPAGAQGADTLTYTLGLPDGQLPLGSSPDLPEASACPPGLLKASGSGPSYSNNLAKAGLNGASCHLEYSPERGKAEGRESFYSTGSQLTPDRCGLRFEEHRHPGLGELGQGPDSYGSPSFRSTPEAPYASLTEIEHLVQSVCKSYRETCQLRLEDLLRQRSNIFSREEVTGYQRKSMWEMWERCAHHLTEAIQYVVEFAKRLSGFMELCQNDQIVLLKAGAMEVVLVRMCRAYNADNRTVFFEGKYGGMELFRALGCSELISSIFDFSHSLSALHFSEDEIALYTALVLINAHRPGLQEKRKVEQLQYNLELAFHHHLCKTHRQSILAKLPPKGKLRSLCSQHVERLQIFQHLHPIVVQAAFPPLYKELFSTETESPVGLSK
Sequence of human Retinoic Acid Receptor gamma (RARg), RARG (gene 5916) (P13631 whole entry, looked up, the tested form may be a part): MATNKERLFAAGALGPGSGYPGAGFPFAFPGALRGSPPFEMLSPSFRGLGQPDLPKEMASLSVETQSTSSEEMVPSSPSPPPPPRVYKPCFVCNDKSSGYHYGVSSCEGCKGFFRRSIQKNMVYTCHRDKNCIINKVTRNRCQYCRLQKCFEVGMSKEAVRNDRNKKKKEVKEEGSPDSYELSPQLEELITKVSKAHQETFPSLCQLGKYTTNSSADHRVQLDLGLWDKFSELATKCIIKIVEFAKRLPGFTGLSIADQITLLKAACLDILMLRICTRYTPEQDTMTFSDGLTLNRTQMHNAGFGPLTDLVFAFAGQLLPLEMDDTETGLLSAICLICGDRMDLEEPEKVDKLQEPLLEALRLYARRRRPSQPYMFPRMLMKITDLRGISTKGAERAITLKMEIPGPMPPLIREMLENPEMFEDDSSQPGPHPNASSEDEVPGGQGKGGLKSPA
Sequence of human Retinoic Acid Receptor beta (RARb), RARB (gene 5915) (P10826 whole entry, looked up, the tested form may be a part): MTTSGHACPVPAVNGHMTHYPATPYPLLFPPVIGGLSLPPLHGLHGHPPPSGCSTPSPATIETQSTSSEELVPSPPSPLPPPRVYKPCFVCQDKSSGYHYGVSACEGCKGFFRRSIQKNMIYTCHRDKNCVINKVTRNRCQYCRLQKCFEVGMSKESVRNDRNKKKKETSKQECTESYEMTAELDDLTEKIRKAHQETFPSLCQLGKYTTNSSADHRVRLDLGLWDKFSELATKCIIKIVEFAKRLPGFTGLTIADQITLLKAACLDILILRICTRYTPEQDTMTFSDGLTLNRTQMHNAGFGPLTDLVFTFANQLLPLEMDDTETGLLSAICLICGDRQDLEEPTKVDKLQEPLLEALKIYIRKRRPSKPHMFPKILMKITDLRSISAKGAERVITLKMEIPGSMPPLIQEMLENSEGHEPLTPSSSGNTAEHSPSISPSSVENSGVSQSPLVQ

CCO[Si](CCC#N)(OCC)OCC
outcome [1]: inactive
outcome [2]: inactive
outcome [3]: inactive
outcome [4]: inactive
outcome [5]: inactive

N#CCCCC(C#N)CCC#N (centres undefined)
outcome [1]: inactive
outcome [6]: inactive
outcome [3]: inactive
outcome [7]: inactive
outcome [8]: inactive
outcome [9]: inactive
outcome [5]: inactive

CCOC(=O)COC(=O)c1ccccc1C(=O)OCC
outcome [1]: inactive
outcome [2]: inactive

O=C(O)c1cc2ccccc2cc1O
outcome [1]: inactive
AC50 [2]: 36.1 µM (active)
outcome [3]: inactive
outcome [10]: inactive
outcome [8]: inactive
outcome [9]: inactive
outcome [5]: inactive

COc1ccc(C(C)=O)cc1
outcome [1]: inactive
outcome [2]: inactive
outcome [3]: inactive
outcome [10]: inactive
outcome [4]: inactive
outcome [8]: inactive
outcome [5]: inactive

C=C(C)C(=O)OCCOCCOC(=O)C(=C)C
outcome [1]: inactive
outcome [2]: inactive
outcome [3]: inactive
outcome [8]: inactive
outcome [9]: inactive

CC(=O)CCc1ccc(O)cc1
outcome [1]: inactive
outcome [2]: inactive
outcome [3]: inactive
outcome [10]: inactive
outcome [9]: inactive
outcome [5]: inactive
